TrxR1 substrate: substrates of rat thioredoxin reductase 1. O89049. purified TrxR1 substrate turnover, NADPH consumption readout. Potency, µM (top dose mostly 114 µM), for the others: at the highest dose activity change, negative = substrate turnover. 390,000 compounds, 0.01% hits. AID 588456; further: potency means the concentration at half of the fitted maximal effect; nearly all actives have a fitted effect of over 50% in size
Target sequence (O89049 whole entry, looked up): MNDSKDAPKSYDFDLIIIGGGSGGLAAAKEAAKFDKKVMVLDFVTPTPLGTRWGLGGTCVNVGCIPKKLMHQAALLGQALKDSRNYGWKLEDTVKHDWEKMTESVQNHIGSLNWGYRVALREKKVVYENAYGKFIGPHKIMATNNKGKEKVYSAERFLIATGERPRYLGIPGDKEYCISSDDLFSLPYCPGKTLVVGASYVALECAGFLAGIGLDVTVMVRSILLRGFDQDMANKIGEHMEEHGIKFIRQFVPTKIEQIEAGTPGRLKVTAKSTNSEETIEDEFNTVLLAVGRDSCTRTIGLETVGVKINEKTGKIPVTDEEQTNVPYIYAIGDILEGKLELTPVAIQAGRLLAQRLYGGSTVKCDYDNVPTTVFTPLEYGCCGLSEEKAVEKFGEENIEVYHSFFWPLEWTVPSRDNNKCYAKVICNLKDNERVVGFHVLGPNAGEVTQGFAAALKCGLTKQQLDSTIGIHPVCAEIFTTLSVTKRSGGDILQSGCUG
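Rat TrxR1, dispensed at 90 nM, was prereduced with 400 uM NADPH (final) for 5 min at ~22 deg C, then incubated with compound 15 min before 400 uM selenite. A first-read NADPH fluorescence drop versus no-compound background flagged substrates.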
TrxR1 inh: inhibitors of rat thioredoxin reductase 1 | O89049 | recombinant rTrxR1, NADPH fluorescence consumption, selenite substrate | Potency, µM (titrated, usually from 114 µM), inactives show at the top dose activity change, negative = inhibition, usual class: inhibitors | 390,000 compounds, 1% hits | AID 588453; further: potency means the concentration at half of the fitted maximal effect; nearly all actives have a fitted effect of over 65% in size
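Rat TrxR1 (90 nM in the dispensed reagent) was pre-reduced with 400 uM NADPH for 5 min at room temperature, then incubated with compound for 15 min. After 400 uM selenite was added, NADPH fluorescence (Ex 340/Em 450 nm) was followed for 8 min.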
FBPA coupling cs: coupling enzyme interference in Giardia aldolase counter-screen; coupling enzyme system counterscreen, AmpLite Red fluorescence; activity change, negative = inhibition, % at 58.2 µM, hits read low; 290,000 compounds, 0.67% hits; in the data active means activity change below about -30%
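First, compound is pin-transferred into glyceraldehyde-3-phosphate coupling-enzyme reagent at 57.5 uM final and held 10 min at RT. Next, substrate, coupling system and AmpLite Red are added. After 20 min RT, fluorescence (525/598 nm) is read.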
Eya2 inh: Eya2 (human) phosphatase inhibition; Potency, µM (series often up to 76.9 µM), inactives show at the top dose activity, negative = inhibition, most hits filed as inhibitors; AID 488837; O00167; recombinant Eya2, OMFP fluorescence dephosphorylation (OMFP is methylfluorescein phosphate); 330,000 compounds, 0.006% hits; further: potency means the concentration at half of the fitted maximal effect
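Eya2 (0.2 uM) preincubated 10 min at ambient with compound, then OMFP substrate added at 50 uM; 10 min reaction in 50 mM HEPES pH 7.5, 50 mM NaCl, 5 uM MgCl2, 0.05% BSA, 1 mM DTT. Fluorescence read at Ex 485/Em 525 nm.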
IDH1 R132H inh: blocks human mutant IDH1 R132H enzyme. IDH1-R132H enzyme, NADPH consumption, diaphorase/resazurin fluorescence. 390,000 compounds, 0.093% hits. Potency, µM (highest dose often 76.6 µM), for the others: at the top dose activity change, negative = inhibition, actives largely listed as inhibitors. AID 602179. O75874; further: potency means the concentration at half of the fitted maximal effect; nearly all actives have a fitted effect of over 65% in size
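IDH1-R132H (0.5 ug/mL) preincubated 30 min with compound, then NADPH (0.016 mM) and alpha-KG (2 mM) added; 80 min at RT, pH 7.5. Remaining NADPH coupled via diaphorase/resazurin to fluorescence (540/590 nm); concentration-response curves normalized to no-enzyme control.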
* hit, by the source's call; ? = inconclusive; nt = not tested or not shown; ! = repeats disagree; [ ] = another dose, or the depositor's remark. The list is not random: actives were taken first. Their share in the collection is about 1.5%. Unless noted, the call rests on the fitted dose curve; in most records, active means well fitted curve in the direction sought with a large enough effect; inconclusive means small, poorly fitted or top-dose-only effect, or another doubt; inactive means no such curve, though single readings can be large; an effect the other way counts as inactive or inconclusive. On the % scale 0 is the no-effect control and ±100 the full control effect.

SMILES	TrxR1 substrate	TrxR1 inh	FBPA coupling cs	Eya2 inh	IDH1 R132H inh
COC/C=C/C1=CC2=CC(=O)C(C)(OC(=O)c3ccco3)C(=O)C2=CO1 (centres undefined)	nt	nt	2	-4%	nt
COc1cc2c(NC3CCN(C)CC3)nc(N3CCCN(C)CC3)nc2cc1OCCCCCCN(C)C	76%	?	nt	nt	nt
COc1ccc(CN(C(=O)/C=C/c2ccco2)C2CCS(=O)(=O)C2)cc1OC (centres undefined)	-12%	16µM*	1	-3%	1%
Cc1nc([N+](=O)[O-])c(Sc2nc3ccc([N+](=O)[O-])cc3[nH]2)n1Cc1ccccc1	-13%	2.5µM*	3	10%	3%
COc1cccc(CN2CCNC(=O)C2CC(=O)N2CCCCO2)c1OC (centres undefined)	5%	-9%	-45*	-13%	-5%
CCOC(=O)c1cc(C)sc1NC(=O)CN1CCN(C(=O)c2ccco2)CC1	3%	14%	nt	-13%	3%
Cc1cc(C(c2nnnn2Cc2ccccc2)N2CCOCC2)c(C)n1-c1ccc2c(c1)OCO2 (centres undefined)	7%	7.9µM*	-5	-6%	6%
Cc1ccc(C2C(C#N)=C(N)Oc3cc(N)ccc32)cc1 (centres undefined)	-7%	6%	3	-21%	-3%
NC1=NC(=O)/C(=C\c2ccco2)S1	-4%	40µM*	-19	-18%	5%
O=C1CCCC(O)=C1C(C#Cc1ccccc1)C1=C(O)CCCC1=O	-15%	10µM*	-2	4%	11%
O=C(O)CN1C(=O)/C(=C/c2ccc(SCc3ccccc3)o2)SC1=S	-13%	-29%	-55*	18%	2%
CCCC(=O)N(C)c1ccc(/C=C2\C=Cc3ccccc32)cc1	-7%	20µM*	nt	nt	nt
CCCC[C@@H](C)/C=C(C)/C=C(\C)C(=O)NC1=C[C@@](O)(/C=C/C=C/C=C/C(=O)NC2=C(O)CCC2=O)[C@@H]2O[C@@H]2C1=O	nt	nt	1	nt	nt
NCCCC[C@H](N)C(=O)N[C@@H](CCCN=C(N)N)C(=O)N1CCC[C@H]1C(=O)N1CCC[C@H]1C(=O)NCC(=O)N[C@@H](Cc1ccccc1)C(=O)N[C@@H](CO)C(=O)N1CCC[C@H]1C(=O)N[C@@H](Cc1ccccc1)C(=O)O	nt	nt	-2	nt	nt
CCOC(=O)c1ccc2c(c1)C1C=CCC1C(C(=O)O)N2 (centres undefined)	nt	nt	-4	13%	nt
COC(=O)c1ccc(C(=O)OC)c(NC(=O)/C=C/C(=O)O)c1	31%	45µM*	5	-6%	26%
Cc1cc(N(C)C)c(C)cc1/C=C/c1ccnc2ccccc12	-3%	9%	nt	nt	nt
NC1=CC(=O)c2cccc3cccc1c23	nt	nt	-34*	16%	nt
Cc1ccc(S(=O)(=O)Nc2ccc(O)c(Sc3ncn[nH]3)c2)cc1	-5%	-8%	-10	1%	5%
COc1ccc(NC(=O)C(Cl)=C(Cl)Cl)cn1	6%[57.1 µM]	8%[57.1 µM]	-2	15%	-2%
Cc1cc(O)cc(O)c1C(=O)Cc1ccccc1	-14%	-18%	0	1%	11%
CC(C)=CCn1cnc2c1C(NOCc1ccccc1)=NCN2	nt	nt	1	nt	nt
COc1ccc(-c2nc(-c3ccccc3)c(NC(C)C)o2)cc1	nt	nt	4	nt	nt
Cc1ccc(S(=O)(=O)CCC(=O)c2ccc(O)cc2O)cc1	-5%	7.1µM*	-1	-14%	-2%
C=Cc1ccc(N=Cc2c(O)ccc3ccccc23)cc1	1%	-2%	-30*	8%	11%
COC(=O)c1ccc(NCc2c(O)ccc(O)c2Br)cc1Cl	-9%	32µM*	nt	nt	0%
O=C(NC(=S)Nc1cccc2c(O)cccc12)c1ccco1	6%	-32%	-4	-1%	9%

High-throughput results from PubChem BioAssay.
